High-throughput results (PubChem BioAssay)
Only some compounds are listed: those with a hit (about 8% of all), similar ones and a draw of the others.
MCF10A rereplic = DNA re-replication induction in MCF 10a cells | MCF 10A DNA re-replication, Hoechst nuclear intensity, 48 h | Potency, µM (doses to about 46.1 µM), most hits filed as activators | 2.9% of 350,000 active | AID 624296; further: nearly all actives have a fitted effect of over 50% in size
SW480 rerep = induces DNA re-replication in SW480 colon adenocarcinoma cells. Potency, µM (series often up to 46.1 µM), actives largely listed as activators. 1.8% of 340,000 active. SW480 DNA re-replication, Hoechst DNA content imaging, 48 h; further: nearly all actives have a fitted effect of over 55% in size
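Image-based read-out: total Hoechst fluorescence of nuclei (405 nm excitation, 500-530 nm emission), with hits raising the fraction of high-intensity nuclei. SW480 colon cells incubated 48 hr with compounds at 37 C.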
KB-V1 cytotox = KB-V1 MDR subline cytotoxicity | KB-V1 MDR cells viability, CellTiter-Glo, 72 h | Potency, µM (series often up to 46.1 µM), most hits filed as cytotoxic | 3.4% of 400,000 active | AID 1347076; further: nearly all actives have a fitted effect of over 60% in size
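Readout: CellTiter-Glo luminescence, 10 min after addition. Cells: KB-V1 MDR subline, 72 h at 37 degrees C with compound. Analysis: corrected, normalized data fitted to concentration-effect curves.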
HT1080 IDH1KD tx = toxicity to HT-1080 IDH1 knockdown cells (counter line); Potency, µM (highest dose often 46.1 µM), usual class: cytotoxic; AID 686971; HT-1080 IDH1 knockdown viability, ATP luminescence, 48 h; 2% of 360,000 active
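Using the IDH1-knockdown HT-1080 line run in the same batch and compound series as the NT line, viability after 48 h at 37 °C was determined by CellTiter-Glo luminescence and expressed as % activity.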
HT1080-NT tox = kills 2HG-producing HT-1080-NT fibrosarcoma cells; HT-1080-NT fibrosarcoma viability, CellTiter-Glo ATP luminescence, 48 h; Potency, µM (highest dose often 46.1 µM), most hits filed as cytotoxic; 1.6% of 360,000 active; AID 686970;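 further: NT is the 2HG producing partner of a matched IDH1 knockdown line; nearly all actives have a fitted effect of over 55% in size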
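A 48-hour cytotoxicity screen used HT-1080-NT cells plated 2 hours before compound delivery. ATP-based CellTiter-Glo luminescence measured viability, normalized to DMSO and no-cell controls.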
KB-3-1 tox = kills parental KB-3-1 adenocarcinoma cells | KB-3-1 viability, CellTiter-Glo ATP luminescence, 72 h | Potency, µM (top dose mostly 46.1 µM), most hits filed as cytotoxic | 1.4% of 400,000 active; further: nearly all actives have a fitted effect of over 60% in size
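Here the drug-naive KB-3-1 line serves as comparator for MDR sub-line selectivity; cells received compound titrations, 72 h at 37 °C, then CellTiter-Glo readout.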
Each line names hits and unclear results; the compound was inactive in the other large screens; ! = a repeat was not active. The call rests on the fitted dose curve; in most records, active means well fitted curve in the direction sought with a large enough effect; inconclusive means small, poorly fitted or top-dose-only effect, or another doubt; inactive means no such curve, though single readings can be large; an effect the other way counts as inactive or inconclusive.

CSc1ccc(Cn2c(C)c(C(=O)NCc3ccc(Cl)c(Cl)c3)sc2=O)cc1	KB-V1 cytotox 16µM, KB-3-1 tox 15µM (no result: MCF10A rereplic, SW480 rerep)
O=C(Oc1ccc(N(Cc2cccs2)C2=NS(=O)(=O)c3ccccc32)cc1)c1ccccc1	KB-V1 cytotox 16µM
CCOC(=O)C(=CNc1ccccc1Cl)C(=O)OCC	none
Cc1ccc(Cl)cc1NC(=O)CN1C=NS(=O)(=O)c2ccccc21	KB-V1 cytotox inconclusive (no result: MCF10A rereplic, SW480 rerep, HT1080 IDH1KD tx, HT1080-NT tox)
Cc1nc2c(C(=O)NCc3ccc4c(c3)OCO4)cnn2c(C)c1Cc1ccc(F)cc1Cl	MCF10A rereplic inconclusive, KB-3-1 tox inconclusive
COCc1cc(C)nc(SCc2nc3ccccc3c(=O)[nH]2)c1C#N	MCF10A rereplic 2.1µM, SW480 rerep inconclusive, HT1080-NT tox inconclusive
CC(C)[C@H](N)c1nnc2n1N=C(c1ccc(Cl)cc1)CS2	none
COc1ccc(-c2ccc([C@H]3[C@H]4C=CC[C@@H](C)[C@@H]4C(=O)N3Cc3ccccc3)c(F)c2)cc1OC	KB-V1 cytotox inconclusive, HT1080 IDH1KD tx inconclusive, HT1080-NT tox inconclusive, KB-3-1 tox inconclusive
CCOC(=O)C(=O)Cc1cccnn1	none
CCOc1ccccc1NC(=O)c1ccccc1NC(=O)c1ccco1	SW480 rerep inconclusive
CCCc1nc([N+](=O)[O-])c(S(=O)(=O)c2ccccc2)n1CC(C)C	MCF10A rereplic inconclusive, SW480 rerep inconclusive, HT1080 IDH1KD tx inconclusive, KB-3-1 tox inconclusive
COc1cccc(CN2CCN(C(=O)c3cc(-c4cccnc4)nc4ccc(C)cc34)CC2)c1	KB-V1 cytotox 23µM
Cc1ccc(NC(=O)NCc2cccn2Cc2ccccc2)c(C)c1	none (no result: MCF10A rereplic, SW480 rerep, HT1080 IDH1KD tx, HT1080-NT tox)
Cc1cccc(C(=O)NCC(=O)OCc2cc(=O)n3nc(CC(C)C)sc3n2)c1	none (no result: MCF10A rereplic, SW480 rerep, HT1080 IDH1KD tx, HT1080-NT tox)
O=C(N=C1SC2CS(=O)(=O)CC2N1c1cc(Cl)ccc1Cl)C1CCCO1 (stereo not given)	none
Oc1ccc(-c2cc(-c3ccc(O)cc3)nc(-c3ccccc3)n2)cc1	MCF10A rereplic inconclusive, SW480 rerep inconclusive, HT1080 IDH1KD tx inconclusive, HT1080-NT tox 11.6µM
Cc1ccc(S(=O)(=O)N2CCCN(S(=O)(=O)c3ccc(C)c(C)c3)CC2)cc1C	KB-V1 cytotox 4.11µM
CC(=O)NCCNC(=O)C1(C)Cc2c(-c3ccccc3)ccnc2O1 (stereo not given)	HT1080-NT tox inconclusive (no result: MCF10A rereplic, SW480 rerep)
C[C@@H]1CC2[C@@H]3C[C@H](F)C4=CC(=O)C(Cl)=C[C@]4(C)[C@@]3(F)[C@H](O)C[C@]2(C)[C@@]1(O)C(=O)CO (stereo not given in full)	none (no result: KB-V1 cytotox, HT1080 IDH1KD tx, HT1080-NT tox, KB-3-1 tox)
Cc1cc(-c2nn(-c3ccccc3)cc2/C=C2\SC(N)=NC2=O)ccc1OC(C)C	MCF10A rereplic 4.1µM, SW480 rerep inconclusive, KB-V1 cytotox 16µM, KB-3-1 tox inconclusive
CCOC(=O)N1CCN(C(=O)c2ccc3c(c2)NC(=O)/C(=C\c2ccc(OC)c(OC)c2)S3)CC1	KB-3-1 tox inconclusive
Cc1cc(C)c2nc(C)cc(N/N=C/c3ccc(O)cc3)c2c1	MCF10A rereplic 14.6µM, SW480 rerep 4.11µM, KB-V1 cytotox inconclusive, HT1080 IDH1KD tx 5.8µM, HT1080-NT tox 5.17µM, KB-3-1 tox inconclusive
CN(CC1CCOCC1)C(=O)c1ccc2nc(Cc3cccc(Cl)c3)oc2c1	MCF10A rereplic 18.4µM (no result: KB-V1 cytotox, KB-3-1 tox)
NC(=O)N1N=C2/C(=C/c3ccccc3)CCCC2C1c1ccccc1 (stereo not given)	MCF10A rereplic 8.2µM, KB-V1 cytotox inconclusive, HT1080-NT tox inconclusive, KB-3-1 tox inconclusive
N#C/C(=C\c1cccc([N+](=O)[O-])c1)c1ccccn1	none
O=C(Nc1ccc(Cl)cc1)c1cccc(N2C(=O)C3C4CCC(C4)C3C2=O)c1 (stereo not given)	KB-V1 cytotox 8.2µM, KB-3-1 tox inconclusive
CCc1ccc(OCC(=O)N/N=C(\C)c2ccc(OC(F)F)cc2)cc1	none
CCCCCN1C(C(=O)c2ccccc2)=C(NC(=O)c2ccc(C)cc2)c2ccccc2S1(=O)=O	KB-3-1 tox inconclusive (no result: MCF10A rereplic, SW480 rerep, HT1080 IDH1KD tx, HT1080-NT tox)
